High-throughput results deposited in PubChem by National Center for Advancing Translational Sciences (NCATS).
Many of the other results were omitted from the sample, so hits are more common in it than they were.
Pf Dd2 growth = blocks in vitro growth of P. falciparum Dd2 | P. falciparum Dd2 growth, SYBR Green, 72 h | Potency, µM (titrated, usually from 28.9 µM), usual class: inhibitors | hit rate 4.3% among 120,000 | AID 1347417; active = well fitted inhibition curve with a large enough effect; also: nearly all actives have a fitted effect of over 65% in size
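Readout: SYBR Green fluorescence, 485 nm excitation, 535 nm emission, after ~16 h lysis at 37C. Before that, Dd2-infected red cells (2.5% hematocrit) grew 72 h with compound, 29 uM top final concentration.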
A number is an active result; – = inactive; [ ] = remark or other dose.

SMILES | Pf Dd2 growth
O=C1NCc2ccccc2CC12CCN(Cc1ccncc1Cl)C2 (stereo not drawn) | –
COc1ccc(C(=O)N2CCCCCCN(C)C(=O)[C@@H]3CCC[C@@H]32)cc1 | –
O=C(NCCc1ccccc1)N(C1CCOCC1)C1CCN(Cc2ccsc2)CC1 | –
CCC(C)NC(=O)C(NC(=O)c1ccccc1Cl)C1CCN(C(=O)c2cccc(OC)c2)CC1 (stereo not drawn) | –
Cc1ccc(NC(=O)N2CCC(Oc3ncccc3C(=O)N3CCOCC3)C2)c(C)c1 (stereo not drawn) | –
COCCNC(=O)c1nc2nc(-c3ccccc3)c(Cl)cc2n1C | –
FC(F)(F)c1cccc(Nc2cnc3ccc(-n4ccnc4)nn23)c1 | –
Cc1ccccc1-c1nccn2c(C3CN(C(=O)c4cc5ccccc5[nH]4)C3)ncc12 | 11µM
CCc1ccc(OCC(=O)NCC(c2ccc(OC)cc2)N2CCOCC2)cc1 (stereo not drawn) | 3.2µM
COc1cc(C2c3c(-c4ccccc4O)n[nH]c3C(=O)N2CCO)ccc1OCc1ccccc1 (stereo not drawn) | 11.2µM
O=C1NCc2ccccc2CC12CCCN2Cc1cc(O)cc(O)c1 (stereo not drawn) | –
O=C(c1cccc2[nH]ccc12)N1CC[C@@H]2COCCN(Cc3cccnc3)[C@@H]2C1 | –
COc1ccc(C2C=C(c3ccc(Br)cc3)Nc3nnnn32)c(OC)c1 (stereo not drawn) | –
COc1ccc2c(Sc3ccccc3)c(C(=O)NCCCN3CCCCC3)[nH]c2c1 | 11µM
COc1cccc(S(=O)(=O)N2C[C@@H](Oc3cccnc3)C[C@@H]2C(=O)N2CCOCC2)c1 | –
COc1nccnc1NC1CCN(S(=O)(=O)c2ccccc2)CC1 | –[5.79 µM]
Cc1nc(N2CCN(C(=O)c3ccc(F)cc3Cl)CC2)cc(C(F)(F)F)n1 | –
COc1cc(OC)c(NC(=O)c2cn(C)c(=O)c3cc(OC)c(OC)cc23)cc1Cl | –
Oc1ccccc1-c1cnc2n[nH]c(-c3ccc4c(c3)OCO4)c2n1 | 11µM
CCN(Cc1ccccc1)C(=O)CCc1nc(C2CCCN2S(C)(=O)=O)no1 (stereo not drawn) | –
O=C(NC1CCN(c2cc(-c3ccccc3)[nH]n2)C1)c1ccc(F)c(F)c1 (stereo not drawn) | –
CCOC(=O)c1cc(-c2ccccc2)n(CCC(=O)NCCc2cccc(C)c2)c1C | –
C=CCN(Cc1ccccc1OC)C(=O)c1cnn(CCC)c1C | –
Cc1cccc(OCCCn2c(CCNC(=O)C3CCCCC3)nc3ccccc32)c1 | 14µM
CC1CCCCN1C(=O)C(NC(=O)c1cccs1)C1CCN(C(=O)C2CCCC2)CC1 (stereo not drawn) | –
SMILES | Pf Dd2 growth
COc1ccccc1CNC(=O)CCC1CCCN(S(=O)(=O)c2ccccc2F)C1 (stereo not drawn) | –
COc1ccc(C(=O)N2CCC3(CC2)N=C(c2ccc(Cl)cc2)NO3)cc1 | –
Cn1nc(C2CCNC2)c2c(C(=O)NCc3ccc(F)cc3)cc(C3CC3)nc21 (stereo not drawn) | –
COc1cccc(CN2CCCN(Cc3ccncc3)C(c3ccccc3)CC(=O)NCC2)c1 (stereo not drawn) | 1.4µM
CN(C)Cc1nnc(C2CC(NC(=O)c3n[nH]c4c3CCCC4)C2)n1C (stereo not drawn) | –
O=C1N(c2ccccc2)C[C@H]2CN(C3CCOCC3)CCN12 | –
CCCN(CCC)C(=O)CC1=CSC2=NC(CC)=C(C(=O)OC)C(c3cccc(F)c3)N12 (stereo not drawn) | 2.24µM
Cn1nc(C2CCN(c3cncc(C(N)=O)n3)CC2)n(-c2ccccc2)c1=O | –
COc1ccccc1-c1[nH]nc2ncc(-c3ccnn3C)nc12 | –
CC(C)(C)n1ccc(C(=O)N2CCN(c3cccc(Cl)c3)C(=O)C2)c1 | –
CN(Cc1cc2n(n1)CCNC2)Cc1cnc(-c2ccccc2)s1 | –
CN1CCCCCCN(S(=O)(=O)c2ccccc2)[C@H]2CCC[C@H]2C1=O | 4µM
Cc1cccc(C(=O)N2C(C(=O)N3CCOCC3)COC23CCN(C(=O)CC(C)(C)C)CC3)c1 (stereo not drawn) | –
CC(C)c1ccc(C2c3c(oc4ccc(Cl)cc4c3=O)C(=O)N2CCCN2CCOCC2)cc1 (stereo not drawn) | 6.31µM
CNc1nccc(N2CCC(CC(=O)NCc3ccncc3)CC2)n1 | –
O=C(CCc1nc2ccccc2[nH]1)N1C[C@@H](CO)[C@H](c2ccncc2)C1 | –
CNC(=O)Cn1nc(C2CCN(C(=O)c3ccccc3F)CC2)c2c1CCOC2 | –[5.79 µM]
COc1cc(OC)c(N(C)C(=O)c2cc3c(s2)-c2ccccc2OC3)cc1Cl | 8.9µM
O=C([C@@H]1C[C@H](Oc2cccnc2)CN1C(=O)Cc1ccccc1)N1CCCC1 | –
CC[C@H]1CN(S(=O)(=O)c2c(C)noc2C)CC[C@H]1CC(=O)Nc1ccccc1 | –
O=C(CN1CCOC1=O)N1CCC(Cc2nncn2-c2ccccc2)CC1 | –
CC1(C)CC(CC(=O)N[C@H](Cc2ccccc2)C2CC(O)C2)CC(C)(C)N1 (stereo partly drawn) | –
Cc1c(F)cccc1NC(=O)N1CCC(N2CC3CC(C2)[C@H]2CCCC(=O)N2C3)CC1 (stereo partly drawn) | –
Cc1cc(C)cc(Oc2nc3c(C)cccn3c(=O)c2/C=C(\C#N)c2nc3ccccc3s2)c1 | 0.89µM
O=C(Nc1ccc2c(c1)OCCO2)N1CCCC(CN2CCOCC2)CC1 (stereo not drawn) | –
SMILES | Pf Dd2 growth
COCCN(Cc1cc(=O)c2cc(F)ccc2[nH]1)CC1CC1 | –
CCc1ccc(Cn2nnc(C(=O)Nc3ccc(C)cc3)c2N)cc1 | –
CC1=C[C@@H](CNCCN(C)C)[C@H](C(C)C)C[C@H]1Cc1nnc(-c2ccc(C)cc2)o1 | 2.24µM
COc1ccc(F)cc1S(=O)(=O)NC1CCc2nnc(C3CC3)n2CC1 (stereo not drawn) | –
O=C1Nc2ccccc2O[C@H]2C[C@@H]1N(Cc1ccccc1)C2 | –
C[S+](=O)([O-])CCn1ncc2cc(OCc3cccc(-c4cccc(CO)c4)c3)ccc21 | –
CC1=C[C@@H](CNCCN(C)C)[C@H](C(C)C)C[C@H]1Cc1nnc(C)o1 | –
COc1cccc(CC(=O)N2CCCN(c3cc(-c4ccc(Br)cc4)[nH]n3)CC2)c1 | –
O=C(CC[C@@H]1CNC(=O)[C@@H]2C[C@H](NC(=O)Nc3ccc(F)cc3F)CN12)NCc1ccccc1 | –
CCN(C(=O)CSc1nc2ccccc2[nH]1)c1ccccc1 | –[5.79 µM]
O=C(NCc1ccco1)c1ccc(CN2C(=O)NC3(CCS(=O)(=O)CC3)C2=O)cc1 | –
COc1ccc(CN2CCc3nc(C(C)C)nc(-c4ccc(O)cc4)c3C2)cc1 | 8.9µM
Cc1cnn(C2(C(=O)O)CCN(C(=O)c3cc(C)nc(C)n3)CC2)c1 | –
Cc1ccc(CSc2nc3cc(C(=O)NC4CCCC4)ccc3c(=O)n2Cc2ccccc2)cc1 | –
COc1cccc(C(=O)N[C@@H]2CN(C)C[C@H]2CN(C)C)c1OC | –
CNC(c1ccccc1)c1nc(-c2cccnn2)no1 (stereo not drawn) | –
COc1cc2nc(Nc3ccc(C)c(C)c3)nc(N)c2cc1OC | 0.1µM
CC(=O)NC[C@H]1OC[C@@H](NC2CCC2)[C@@H]1O | –
Cc1cccc(C(=O)Nc2cc(-c3nc4cccnc4s3)ccc2C)c1 | –
COCC(=O)N[C@@H]1CN(Cc2ccc(Cl)cc2F)C[C@H]1CO | –
O=C(NC1CCCCC1)N1Cc2[nH]cnc2C[C@H]1c1nc(-c2ccc(Cl)cc2)no1 | –
